Results: PubChem BioAssay AID1159580 (chemical genetic matrix, 2015)
Where “and” joins values, the source holds several entries; their conditions need not be identical. Identical values can stand only once. Among all 5,500 compounds or so, about 2,000 (36%) were called active. About 18% were inconclusive and are not listed. Cut-off read from the data, not from the text of the source: active = normalized growth mostly below about 0.91 (no sharp cut-off); inconclusive = no clear call, values can overlap the other calls; inactive = mostly above about 0.92. The list shows a part of the results.

Assay: chemical genetic growth profiling, strain panel (AID 1159580);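 note: tested at 20 µM; growth read once vehicle control cultures reached saturation at 30 °C; 1 = growth at the plate median or of vehicle wells; lower values mean less growth of the strain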
Settings: S. cerevisiae deletion strains, growth OD

Measured: normalized growth

C=CC1=C(C)/C(=C/c2[nH]c(Cc3[nH]c(/C=C4\NC(=O)C(C)=C4C=C)c(C)c3CCC(=O)O)c(CCC(=O)O)c2C)NC1=O
active: locus YKL009W, strain mrt4, stronger effect = lower value 1.16 [resistant]
inactive: locus YAL013W, strain DEP1, stronger effect = lower value 1.02 | locus YAL021C, strain ccr4, stronger effect = lower value 0.949 | locus YAL026C, strain drs2, stronger effect = lower value 0.982 | locus YAL030W, strain snc1, stronger effect = lower value 0.996 | locus YBL061C, strain skt5, stronger effect = lower value 0.993 | locus YBR009C, strain hhf1, stronger effect = lower value 1.03 | locus YBR021W, strain FUR4, stronger effect = lower value 1.02 | locus YBR023C, strain chs3, stronger effect = lower value 0.993 | locus YBR171W, strain sec66, stronger effect = lower value 0.982 | locus YBR229C, strain ROT2, stronger effect = lower value 1.01 | locus YBR231C, strain swc5, stronger effect = lower value 1 | locus YBR279W, strain paf1, stronger effect = lower value 0.995 | locus YCL011C, strain gbp2, stronger effect = lower value 0.984 | locus YCL016C, strain dcc1, stronger effect = lower value 0.994 | locus YCL029C, strain bik1, stronger effect = lower value 1.02 | locus YCL061C, strain MRC1, stronger effect = lower value 0.978 | locus YCL069W, strain vba3, stronger effect = lower value 0.986 | locus YCR088W, strain abp1, stronger effect = lower value 0.98 | locus YDL005C, strain med2, stronger effect = lower value 0.981 | locus YDL035C, strain GPR1, stronger effect = lower value 1.02 | locus YDL040C, strain nat1, stronger effect = lower value 0.979 | locus YDL074C, strain BRE1, stronger effect = lower value 1.03 | locus YDL101C, strain DUN1, stronger effect = lower value 1.01 | locus YDL134C, strain PPH21, stronger effect = lower value 1.02 | locus YDL185W, strain tfp1, stronger effect = lower value 1.01 | locus YDL192W, strain arf1, stronger effect = lower value 1.02 | locus YDR001C, strain nth1, stronger effect = lower value 0.979 | locus YDR069C, strain doa4, stronger effect = lower value 0.998 | locus YDR101C, strain arx1, stronger effect = lower value 1.03 | locus YDR137W, strain rgp1, stronger effect = lower value 0.931 | locus YDR159W, strain sac3, stronger effect = lower value 1.02 | locus YDR162C, strain NBP2, stronger effect = lower value 1.04 | locus YDR195W, strain ref2 0.992 | locus YDR297W, strain sur2, stronger effect = lower value 0.978 | locus YDR318W, strain mcm21, stronger effect = lower value 1.02 | locus YDR334W, strain swr1, stronger effect = lower value 0.955 | locus YDR335W, strain msn5, stronger effect = lower value 0.974 | locus YDR388W, stronger effect = lower value 1.02 | locus YDR392W, strain spt3, stronger effect = lower value 0.916 | locus YDR502C, strain sam2, stronger effect = lower value 1 | locus YEL003W, strain gim4, stronger effect = lower value 0.981 | locus YEL037C, strain rad23, stronger effect = lower value 0.984 | locus YEL061C, strain CIN8 (second series), stronger effect = lower value 0.989 | locus YEL061C, strain CIN8, stronger effect = lower value 1 | locus YER015W, strain faa2, stronger effect = lower value 0.99 | locus YER016W, strain bim1, stronger effect = lower value 0.992 | locus YER110C, stronger effect = lower value 1.01 | locus YER111C, strain swi4, stronger effect = lower value 1 | locus YER155C, strain BEM2 (second series), stronger effect = lower value 1.02 | locus YER155C, strain BEM2, stronger effect = lower value 1.01 | locus YER167W, strain BCK2, stronger effect = lower value 1.01 | locus YFR010W, strain ubp6, stronger effect = lower value 0.985 | locus YGL078C, strain dbp3, stronger effect = lower value 1.04 | locus YGL086W, strain mad1, stronger effect = lower value 1.03 | locus YGL167C, strain pmr1, stronger effect = lower value 0.995 | locus YGL173C, strain kem1, stronger effect = lower value 0.975 | locus YGL227W, strain vid30, stronger effect = lower value 0.994 | locus YGL240W, strain doc1, stronger effect = lower value 1.02 | locus YGL248W, strain PDE1, stronger effect = lower value 1.02 | locus YGL253W, strain hxk2, stronger effect = lower value 1.01 | locus YGR078C, strain PAC10, stronger effect = lower value 1 | locus YGR135W, strain pre9, stronger effect = lower value 0.993 | locus YGR252W, strain gcn5, stronger effect = lower value 0.99 | locus YHR013C, strain ard1, stronger effect = lower value 0.97 | locus YHR027C, strain rpn1, stronger effect = lower value 0.987 | locus YHR030C, strain SLT2, stronger effect = lower value 1.01 and 1.03 | locus YHR079C, strain IRE1 (second series), stronger effect = lower value 1.01 | locus YHR079C, strain IRE1, stronger effect = lower value 1.04 | locus YHR094C, strain hxt1, stronger effect = lower value 1.01 | locus YHR129C, strain ARP1, stronger effect = lower value 1 | locus YHR142W, strain chs7, stronger effect = lower value 0.932 | locus YHR200W, strain rpn10, stronger effect = lower value 1.02 | locus YIL066C, strain RNR3, stronger effect = lower value 1.02 | locus YIL073C, strain SPO22, stronger effect = lower value 1.15 | locus YIL125W, strain kgd1, stronger effect = lower value 1.05 | locus YIR030C, strain dcg1, stronger effect = lower value 1.02 | locus YJL092W, strain hpr5, stronger effect = lower value 0.961 | locus YJL095W, strain BCK1 (second series), stronger effect = lower value 0.994 | locus YJL095W, strain BCK1, stronger effect = lower value 1.02 and 0.973 | locus YJL115W, strain asf1, stronger effect = lower value 0.978 | locus YJL129C, strain trk1, stronger effect = lower value 0.97 | locus YJL134W, strain LCB3, stronger effect = lower value 1.01 | locus YJL154C, strain vps35, stronger effect = lower value 0.982 | locus YJL164C, strain tpk1, stronger effect = lower value 0.973 | locus YJL166W, strain qcr8, stronger effect = lower value 0.997 | locus YJL168C, strain set2, stronger effect = lower value 1.01 | locus YJL187C, strain SWE1 (second series), stronger effect = lower value 0.998 | locus YJL187C, strain SWE1, stronger effect = lower value 0.983 | locus YJR043C, strain POL32, stronger effect = lower value 1.02 | locus YJR066W, strain TOR1, stronger effect = lower value 1 | locus YJR075W, strain HOC1, stronger effect = lower value 1.01 | locus YKL068W, stronger effect = lower value 1.03 | locus YKL085W, strain MDH1 (second series), stronger effect = lower value 1.04 | locus YKL085W, strain MDH1, stronger effect = lower value 1.04 | locus YKL160W, strain elf1, stronger effect = lower value 0.972 | locus YKR001C, strain vps1, stronger effect = lower value 1.05 | locus YKR026C, strain gcn3, stronger effect = lower value 0.986 | locus YKR091W, strain srl3, stronger effect = lower value 0.982 | locus YLL001W, strain dnm1, stronger effect = lower value 0.988 | locus YLL026W, stronger effect = lower value 0.99 | locus YLL041C, strain sdh2, stronger effect = lower value 0.979 | locus YLR027C, strain aat2, stronger effect = lower value 0.979 | locus YLR039C, strain RIC1, stronger effect = lower value 1 | locus YLR058C, strain SHM2, stronger effect = lower value 1 | locus YLR102C, strain apc9, stronger effect = lower value 1.02 | locus YLR113W, strain HOG1, stronger effect = lower value 0.964 | locus YLR221C, strain rsa3, stronger effect = lower value 0.966 | locus YLR258W, strain gsy2, stronger effect = lower value 1 | locus YLR262C, strain YPT6 (second series), stronger effect = lower value 0.963 | locus YLR262C, strain YPT6, stronger effect = lower value 1.08 | locus YLR268W, strain sec22, stronger effect = lower value 1.03 | locus YLR320W, strain mms22, stronger effect = lower value 1.02 | locus YLR330W, strain CHS5, stronger effect = lower value 1.01 | locus YLR342W, strain FKS1 (second series), stronger effect = lower value 1.01 | locus YLR342W, strain FKS1, stronger effect = lower value 0.992 | locus YLR357W, strain rsc2, stronger effect = lower value 1.01 | locus YLR370C, strain arc18, stronger effect = lower value 0.976 | locus YLR371W, strain rom2, stronger effect = lower value 1.03 | locus YLR384C, strain iki3, stronger effect = lower value 0.987 | locus YLR418C, strain cdc73, stronger effect = lower value 1.03 | locus YML016C, strain PPZ1, stronger effect = lower value 1 | locus YML032C, strain rad52, stronger effect = lower value 1.03 | locus YML120C, strain ndi1, stronger effect = lower value 0.961 | locus YML124C, strain tub3, stronger effect = lower value 1.02 | locus YMR058W, strain fet3, stronger effect = lower value 0.971 | locus YMR078C, strain ctf18, stronger effect = lower value 1.04 | locus YMR125W, strain sto1, stronger effect = lower value 1.02 | locus YMR129W, stronger effect = lower value 0.988 | locus YMR205C, strain PFK2, stronger effect = lower value 1.02 | locus YMR223W, strain ubp8, stronger effect = lower value 1 | locus YMR231W, strain pep5, stronger effect = lower value 0.99 | locus YMR263W, strain SAP30, stronger effect = lower value 1 | locus YMR307W, strain GAS1, stronger effect = lower value 0.968 | locus YNL067W, strain RPL9B, stronger effect = lower value 0.999 | locus YNL071W, strain lat1, stronger effect = lower value 0.988 | locus YNL183C, strain NPR1, stronger effect = lower value 0.919 | locus YNL209W, strain ssb2, stronger effect = lower value 0.987 | locus YNL233W, strain BNI4, stronger effect = lower value 1.01 | locus YNL248C, strain rpa49, stronger effect = lower value 0.938 | locus YNL250W, strain rad50, stronger effect = lower value 1.01 | locus YNL271C, strain bni1, stronger effect = lower value 1.03 | locus YNL298W, strain CLA4, stronger effect = lower value 1.02 | locus YNL307C, strain MCK1, stronger effect = lower value 1.01 | locus YNL322C, strain KRE1 (second series), stronger effect = lower value 0.982 | locus YNL322C, strain KRE1, stronger effect = lower value 1.01 | locus YNR049C, strain mso1, stronger effect = lower value 0.981 | locus YNR052C, strain pop2, stronger effect = lower value 1.01 | locus YOL012C, strain htz1 0.856 | locus YOL147C, strain pex11, stronger effect = lower value 1.02 | locus YOR001W, strain rrp6, stronger effect = lower value 0.951 | locus YOR061W, strain CKA2, stronger effect = lower value 1.03 | locus YOR069W, strain VPS5, stronger effect = lower value 1.01 | locus YOR070C, strain gyp1, stronger effect = lower value 0.996 | locus YOR080W, strain dia2, stronger effect = lower value 0.986 | locus YOR083W, strain WHI5, stronger effect = lower value 0.94 | locus YOR106W, strain vam3, stronger effect = lower value 0.951 | locus YOR136W, strain idh2, stronger effect = lower value 1.02 | locus YOR144C, strain elg1, stronger effect = lower value 1.01 | locus YOR184W, strain ser1, stronger effect = lower value 1.07 | locus YOR231W, strain MKK1, stronger effect = lower value 1.03 | locus YOR265W, strain rbl2, stronger effect = lower value 0.985 | locus YOR270C, strain vph1, stronger effect = lower value 0.971 | locus YOR290C, strain snf2, stronger effect = lower value 1.01 | locus YOR316C, strain cot1, stronger effect = lower value 1.02 | locus YPL051W, strain arl3, stronger effect = lower value 0.969 | locus YPL055C, strain LGE1, stronger effect = lower value 0.995 | locus YPL078C, strain atp4, stronger effect = lower value 0.939 | locus YPL106C, strain sse1, stronger effect = lower value 0.949 | locus YPL240C, strain hsp82, stronger effect = lower value 0.982 | locus YPL241C, strain CIN2, stronger effect = lower value 1.01 | locus YPL256C, strain CLN2, stronger effect = lower value 1.06 | locus YPR119W, strain clb2, stronger effect = lower value 1.01 | locus YPR163C, strain tif3, stronger effect = lower value 1.02 | locus YPR167C, strain met16, stronger effect = lower value 1.02 | strain wtn01, stronger effect = lower value 1.04
